# From PubChem BioAssay
# Activity calls are given as the source filed them.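 The calls were made as follows, unless noted: active = visually confirmed hit in the image check and inhibition above 20%; inconclusive = visually confirmed hit but inhibition not above 20%; inactive = no visual hit in the image check.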
# Assay: inhibitors of mutant huntingtin aggregation, primary screen, imaging, exon1htt(103Q)mCFP cells, high-content imaging (AID 483;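 active = visual image review flags a hit and inhibition of aggregation exceeds 20%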;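 also: compound exposure lasted 3 days before fixation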;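 as to nuclei count: percent of the per-plate median nuclei count of sample wells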)
# Settings: exon1htt(103Q)mCFP cell line, aggregate imaging, at 2 µM; inhibition of aggregation: stronger effect = higher value; nuclei count: measured here: cell count, toxicity
SMILES,inhibition of aggregation,nuclei count
CCCN(Cc1cc2ccc(C)cc2[nH]c1=O)C(=O)c1cccnc1,-34.8% (inactive),104%
CCOC(=O)C(CC)Sc1nc2c(c(=O)[nH]c(=O)n2C)n1C/C=C(/C)Cl (stereo not given),18% (inactive),96.3%
Cc1cc(C)n(C2=NS(=O)(=O)c3ccccc32)n1,7.1% (inactive),92%
Cc1nnc(SCc2ccccc2F)n1NCc1cccs1,-8.1% (inactive),106%
Cc1nc2ccc(Br)cn2c1NC(C)(C)C,-17.9% (inactive),103%
Cc1cc(NCCN2CCCCC2)n2c(nc3ccccc32)c1C#N,-3.2% (inactive),61.6%
CC(NS(=O)(=O)c1ccc(F)cc1)C(c1cccs1)N1CCN(C)CC1 (stereo not given),-11.1% (inactive),104%
COC(=O)Cn1c(CN2CCN(c3ccccc3F)CC2)nc2c1c(=O)n(C)c(=O)n2C,-18.2% (inactive),90.2%
COc1ccc(CCNC(=O)c2cnc3scc(C)n3c2=O)cc1OC,-6% (inactive),82.6%
CCn1c(SCc2cccc(C(F)(F)F)c2)nnc1-c1ccco1,4.5% (inactive),94.1%
COc1ccc(-n2c(SCC(=O)N3CCCCC3C)nnc2-c2cccnc2)cc1 (stereo not given),24.3% (inactive),93.6%

# Assay: inhibitors of E-selectin induction by TNFa, primary screen, imaging, HUVEC, immunofluorescence, MLSMR starter and 10KST1 sets (AID 487);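 as to inhibition: signal is fraction of cell area covered by stained E-selectin grains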;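 as to nuclei count: 100% = median nuclei count of all wells on the same plate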
# Settings: HUVEC TNFalpha-induced E-selectin immunofluorescence imaging, at 2 µM; inhibition: stronger effect = higher value; nuclei count: measured here: cell number, toxicity
SMILES,inhibition,nuclei count
Cn1c(=O)c2c(-c3ccccc3)n(CCCN3CCOCC3)cc2n(C)c1=O,-6.9% (inactive),102%
CCc1ccc(Nc2cc(=O)n(C3CCCCC3)c(=O)[nH]2)cc1,-1.5% (inactive),121%
CCC(C(=O)N1CCc2cc(OC)c(OC)cc2C1)c1ccccc1 (stereo not given),11.7% (inactive),103%
COc1ccccc1N(CC(=O)NCc1ccccn1)S(C)(=O)=O,29.3% (inactive),75.4%
Cc1cc2cc(CCNC(=O)CC(C)C)c(=O)[nH]c2cc1C,-40% (inactive),107%
CC1(C)CC(=O)C=C(Nc2ccc(OCC(F)(F)C(F)F)cc2)C1,-43% (inactive),116%
Cn1nc(C(=O)N2CCOCC2)c2ccccc2c1=O,-79.4% (inactive),130%
S=c1[nH]ncn1-c1ccccn1,-40.7% (inactive),109%
Cc1ccccc1N1C(N)=NC(N)=NC1(C)C,-6.8% (inactive),110%
O=C(Cn1nnc(-c2ccc(CN3CCOCC3)cc2)n1)NC1CCCCC1,-20.9% (inactive),118%
CCCCC(=O)Nc1ccc(NC(=O)C2CC2)nc1,22.7% (inactive),94.2%
CCOC(=O)c1ccc(NC(=O)Cn2cc3c(n2)CCC(C)C3)cc1 (stereo not given),-6% (inactive),101%
Cn1c(SCC(=O)N2CCN(c3cccc(Cl)c3)CC2)nnc1-c1ccncc1,-92% (inactive),142%
Cn1c(=O)c(=O)n(C)c2cc(S(=O)(=O)N3CCN(c4cccc(C(F)(F)F)c4)CC3)ccc21,-12.6% (inactive),104%
c1ccc(N2CCN(Cc3ccnc4ccccc34)CC2)cc1,43.4% (inactive),102%
CCCCn1c(SCC(=O)N2CC(=O)Nc3ccccc32)nnc1-c1ccoc1C,-146% (inactive),174%
CC(Sc1nc(-c2ccccc2)cc(C(F)(F)F)n1)C(=O)N1CCC(C(N)=O)CC1 (stereo not given),-45.8% (inactive),126%
CCOc1ccc(N2CC(C(=O)Nc3cccc(C)c3C)CC2=O)cc1 (stereo not given),-61.5% (inactive),114%
CCC(=O)Nc1ccc(NC(=O)c2cccc(OC)c2)nc1,-92.8% (inactive),160%
CCOC(=O)Cc1nnc2c(Nc3ccccc3F)nc3nonc3n12,-38.4% (inactive),142%

SMILES,inhibition,nuclei count
Cc1cccc(N2CCN(C(=O)C3CCCN(S(=O)(=O)c4c(C)noc4C)C3)CC2)c1C (stereo not given),-85.1% (inactive),125%
COc1ccc(N2CCN(Cc3nc(-c4ccc(Cl)cc4Cl)no3)CC2)cc1,-48.8% (inactive),122%
Cc1cc(C(F)(F)F)nn1Cc1ccc(C(=O)NCc2ccco2)o1,-36% (inactive),108%
C/C=C/c1ccc(OCCn2cncn2)c(OC)c1,-73.8% (inactive),120%
Cc1cnc(C(=O)Nc2nnc(C(C)C)s2)cn1,-28.6% (inactive),118%
Cc1nc2scc(-c3cccs3)c2c(=O)n1-n1cccc1,-398% (inactive),140%
COc1ccc(-c2nc(CSCC(=O)N3CCN(c4cccc(C)c4)C(C)C3)c(C)o2)cc1OC (stereo not given),5.7% (inactive),83.2%
O=C(OCC(=O)c1ccccc1Br)c1ccccn1,-10.2% (inactive),95.3%
CCCN(Cc1cc2ccc(C)cc2[nH]c1=O)C(=O)c1cccnc1,-5.8% (inactive),109%
CCOC(=O)C(CC)Sc1nc2c(c(=O)[nH]c(=O)n2C)n1C/C=C(/C)Cl (stereo not given),18.5% (inactive),106%
Cc1cc(C)n(C2=NS(=O)(=O)c3ccccc32)n1,70.9% (active),78.2%
Cc1nnc(SCc2ccccc2F)n1NCc1cccs1,-71% (inactive),113%
Cc1nc2ccc(Br)cn2c1NC(C)(C)C,-2.7% (inactive),102%
Cc1cc(NCCN2CCCCC2)n2c(nc3ccccc32)c1C#N,-2% (inactive),134%
CC(NS(=O)(=O)c1ccc(F)cc1)C(c1cccs1)N1CCN(C)CC1 (stereo not given),-0.8% (inactive),105%
COC(=O)Cn1c(CN2CCN(c3ccccc3F)CC2)nc2c1c(=O)n(C)c(=O)n2C,7.8% (inactive),87.6%
COc1ccc(CCNC(=O)c2cnc3scc(C)n3c2=O)cc1OC,19.7% (inactive),86.4%
CCn1c(SCc2cccc(C(F)(F)F)c2)nnc1-c1ccco1,-15.2% (inactive),104%
COc1ccc(-n2c(SCC(=O)N3CCCCC3C)nnc2-c2cccnc2)cc1 (stereo not given),-23.2% (inactive),103%
